# Screening data: PubChem, The Scripps Research Institute Molecular Screening Center
# ABHD5-PLIN5 inh = inhibitors of human ABHD5-perilipin-5 interaction; AID 602281; Split G. princeps luciferase complementation, luminescence, 4 h; inhibition, % at 4 µM; 0.78% of 360,000 active;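 active means inhibition above the mean inhibition across every tested compound plus 3 SD, cut at about 22% in these data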;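 further: 0% = DMSO only wells and the 100% control is not disclosed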
# Target sequence (Q00G26 whole entry, looked up): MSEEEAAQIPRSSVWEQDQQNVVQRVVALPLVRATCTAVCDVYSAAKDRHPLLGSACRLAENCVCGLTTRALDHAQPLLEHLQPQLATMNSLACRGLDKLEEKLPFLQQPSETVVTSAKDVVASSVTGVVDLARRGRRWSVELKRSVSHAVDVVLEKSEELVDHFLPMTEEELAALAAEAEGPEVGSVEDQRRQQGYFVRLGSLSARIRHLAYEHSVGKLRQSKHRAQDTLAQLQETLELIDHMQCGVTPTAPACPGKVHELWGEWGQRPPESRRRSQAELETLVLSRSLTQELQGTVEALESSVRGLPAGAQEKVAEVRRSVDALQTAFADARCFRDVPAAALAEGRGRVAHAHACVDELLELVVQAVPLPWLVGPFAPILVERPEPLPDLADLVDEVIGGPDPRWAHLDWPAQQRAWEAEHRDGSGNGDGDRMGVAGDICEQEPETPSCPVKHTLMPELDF
# Target sequence (Q8WTS1 whole entry, looked up): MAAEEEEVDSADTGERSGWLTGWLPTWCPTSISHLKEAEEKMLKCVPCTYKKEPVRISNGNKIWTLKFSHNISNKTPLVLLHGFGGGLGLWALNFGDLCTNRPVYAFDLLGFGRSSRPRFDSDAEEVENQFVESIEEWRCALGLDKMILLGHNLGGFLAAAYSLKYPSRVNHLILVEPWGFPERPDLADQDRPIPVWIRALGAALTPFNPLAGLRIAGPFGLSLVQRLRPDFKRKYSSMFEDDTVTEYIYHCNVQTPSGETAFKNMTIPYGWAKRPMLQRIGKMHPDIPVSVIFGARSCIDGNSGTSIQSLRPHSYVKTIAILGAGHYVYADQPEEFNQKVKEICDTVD
# TLR4-MyD88 BLA = inhibitors of human TLR4-MyD88 binding | O00206+Q99836 | HeLa CL3-4 TLR4/MyD88 BLA complementation, FRET ratio | inhibition, % at 8.4 µM | 0.18% of 200,000 active | AID 861; in the data active means inhibition above about 25%;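 further: 0% = vehicle and 100% = reference inhibitor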
# TLR9-MyD88 inh = blocks human TLR9 binding to MyD88; Q9NR96+Q99836; CHO BLA complementation TLR9-MyD88, CCF4 FRET ratio; inhibition, % at 4.98 µM; 0.21% of 340,000 active; AID 504734;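 active means inhibition above the mean over all tested compounds plus 3 SD, cut at about 21% in these data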;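 further: 0% = DMSO only wells and 100% = clavulanate BLA inhibitor control wells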
# NOD2-RIPK2 inh = NOD2-RIPK2 protein interaction inhibition; 0.38% of 360,000 active; O43353; AID 624267; CHO BLA complementation NOD2-RIPK2, CCF4 ratio; inhibition, % at 4.98 µM; in the data active means inhibition above about 21%;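 further: 0% = vehicle only and 100% = reference blocker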
# ABHD5 PLIN5 conf = confirmation of human ABHD5-PLIN5 interaction inhibitors. shares compounds with ABHD5-PLIN5 inh. AID 651612. 67% of 2,200 active. inhibition, % at 4 µM. biochemical ABHD5-PLIN5 interaction, luminescence; in the data active means inhibition above about 23%;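 further: 0% = DMSO vehicle wells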
# HNF4 counter = active in HNF4 split-luciferase counter-screen for ABHD5-PLIN5 inhibitors; shares compounds with ABHD5-PLIN5 inh; HNF4 dimerization, luminescence, biochemical; inhibition, % at 4 µM; 77% of 2,200 active; AID 651674;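 active means mean inhibition across replicate wells exceeding the computed hit threshold, cut at about 13% in these data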;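 further: light from luciferase halves that rejoin when HNF4 fusion proteins dimerize; 0% = DMSO only wells and the 100% control is not given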
# NOD2 RIPK2 conf = confirmation of human NOD2-RIPK2 interaction inhibitors. AID 624370. CHO cells, NOD2-RIPK2 BLA complementation, CCF4 FRET. inhibition, % at 4.98 µM. shares compounds with NOD2-RIPK2 inh. 70% of 1,200 active;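 active means mean inhibition across replicates above a set limit taken from the earlier primary screen, cut at about 21% in these data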;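 further: 0% = DMSO-only wells and the high end = clavulanate BLA-blocked wells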
# NOD2 BLA counter = hits BLA reporter in NOD2-RIPK2 inhibitor counterscreen; shares compounds with NOD2-RIPK2 inh; CHO BLA reporter, CCF4 FRET ratio; inhibition, % at 4.98 µM; 57% of 1,200 active;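 active means mean inhibition above the low-control mean inhibition plus three low-control SD, cut at about 11% in these data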;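 further: 0% = DMSO only wells and 100% = clavulanate high control wells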
# * marks the source's active call; other numbers are inactive results; / = no result shown. Rows were chosen to be rich in hits. Some 1.2% of all compounds tested hit in one or more screens of this group.
SMILES,ABHD5-PLIN5 inh,TLR4-MyD88 BLA,TLR9-MyD88 inh,NOD2-RIPK2 inh,NOD2 RIPK2 conf,NOD2 BLA counter,others
Cc1ccc(S(=O)(=O)N2CCCCC2)cc1NC(=O)Cn1ncc(Cl)c(Cl)c1=O,26.2*,/,19.9,43.7*,45.4*,12.4*,ABHD5 PLIN5 conf=22.5*;HNF4 counter=14.4*
CC[C@H](C)/C=C(C)/C=C/c1cc2c(cn1)C(=O)[C@@](C)(OC(C)=O)C(O)=C2Cl,3.9,/,/,-16.7,/,/,
O=c1c(O)c(-c2ccccc2)oc2cc(O)ccc12,3.1,/,/,24.6*,32.1*,29.4*,
Cc1ccc(-c2nnn(CC(=O)N(CCCO)C(C(=O)NC3CCCC3)c3ccc(F)cc3)n2)o1 (stereo not drawn),0.5,/,-2.9,-7.8,/,/,
COc1ccc(/C=C2\CN(Cc3ccccc3)C/C(=C\c3ccc(OC)c(O)c3)C2=O)cc1O,72.2*,/,10.1,25.6*,26.7*,5.0,ABHD5 PLIN5 conf=93.5*;HNF4 counter=85.6*
COc1ccc(/C=C2/CCC(CN3CCOCC3)C2=O)cc1 (stereo not drawn),69.0*,/,-6.2,33.9*,91.8*,18.5*,ABHD5 PLIN5 conf=100.0*;HNF4 counter=107.1*
COc1ccc(/C=N\NC(=O)CNC(=O)C2COc3ccccc3O2)cc1[N+](=O)[O-] (stereo not drawn),-8.1,/,16.5,-0.3,/,/,
Cc1ccc(-c2cc(C(F)F)nc(S(C)(=O)=O)n2)cc1,24.6*,4.5,14.7,23.0*,18.4,-1.7,ABHD5 PLIN5 conf=45.4*;HNF4 counter=51.3*
CCOc1ccc(C(=O)Nc2nnc(S(=O)(=O)Nc3ccccc3C)s2)cc1,2.6,/,3.4,24.2*,0.3,-6.1,
O=C1c2ccccc2C(=O)N1c1ccc(Cl)cc1,/,-8.0,/,/,/,/,
OCCC1CN(Cc2nc3ccccc3[nH]2)CCN1C1CCCC1 (stereo not drawn),-0.6,-2.2,4.0,-6.2,/,/,
CSc1cccc(NC(=O)C2CCCN(S(=O)(=O)c3cccs3)C2)c1 (stereo not drawn),-9.6,/,-7.2,-3.8,/,/,
O=C1C(=C(c2ccccc2)N2CCOCC2)Cc2ccccc21,81.5*,/,14.6,83.7*,85.2*,6.0,ABHD5 PLIN5 conf=97.5*;HNF4 counter=94.9*
Cc1ccc(C(=O)Nc2nnc(S(=O)(=O)Nc3ccccc3C)s2)cc1C,-5.1,/,3.6,5.4,/,/,
CCOC(=O)CC(S(=O)(=O)c1ccccc1)S(=O)(=O)c1ccccc1,51.8*,/,2.1,52.3*,14.3,9.8,ABHD5 PLIN5 conf=38.3*;HNF4 counter=88.5*
O=C1C(=C(I)I)c2ccccc2-c2ccccc21,43.3*,/,13.8,68.0*,84.4*,7.4,ABHD5 PLIN5 conf=101.2*;HNF4 counter=101.8*
CC(=O)c1ccc(OCCCC(=O)Nc2ccc(C)c(S(=O)(=O)N3CCCCC3)c2)cc1,-3.9,/,-8.1,36.3*,-7.1,-6.7,
CCOc1ccc(NS(=O)(=O)c2ccc(NC(=O)[C@@H]3CCCC[C@@H]3C(=O)O)cc2)cc1,-8.2,-3.8,2.0,-0.7,/,/,
Cc1ccccc1-n1c(SCC(=O)NC2CC2)nc2ccccc2c1=O,0.7,/,-0.3,-5.4,/,/,
C=C1C(=O)[C@]23C[C@H]1CCC2[C@@]1(C)C(C[C@@H]3O)[C@](C)(C(=O)OC)CC[C@@H]1OC(C)=O (stereo partly drawn),77.6*,/,/,93.1*,92.7*,21.7*,ABHD5 PLIN5 conf=84.7*;HNF4 counter=108.7*
O=C(NCCc1ccc(O)c(O)c1)C1COc2ccccc2O1 (stereo not drawn),6.8,/,-5.8,-9.5,/,/,
O=C1/C(=C/c2ccccc2)CN(C(=O)CCN2CCOCC2)C/C1=C\c1ccccc1,99.5*,/,7.3,27.5*,30.6*,2.0,ABHD5 PLIN5 conf=102.7*;HNF4 counter=104.6*
O=c1[nH]c2cc3c(cc2cc1CN(CCCO)Cc1nnnn1Cc1ccc(F)cc1)OCO3,9.0,2.8,8.4,26.1*,-3.2,2.4,
O=C(NCc1ccccc1)C(c1cc2ccccc2o1)n1c(=O)c(-c2cc3ccccc3[nH]2)nc2ccccc21 (stereo not drawn),4.6,/,/,50.6*,46.3*,67.3*,
Cc1nc([N+](=O)[O-])c(Br)n1Cc1ccc(Cl)c(Cl)c1,23.5*,12.6,7.9,23.3*,42.6*,-3.8,ABHD5 PLIN5 conf=35.4*;HNF4 counter=38.4*
SMILES,ABHD5-PLIN5 inh,TLR4-MyD88 BLA,TLR9-MyD88 inh,NOD2-RIPK2 inh,NOD2 RIPK2 conf,NOD2 BLA counter,others
O=C(Nc1ccc2c(c1)OCCO2)C(c1ccncc1)n1c(=O)c(-c2cc3ccccc3[nH]2)nc2ccccc21 (stereo not drawn),5.8,/,/,34.3*,36.6*,58.3*,
O=[N+]([O-])c1ccc(N=NN(CCO)CCO)cc1,-5.3,-6.7,1.1,-8.8,/,/,
Cc1ccccc1OCC1Cn2c(nc3c2c(=O)n(C)c(=O)n3C)O1 (stereo not drawn),-2.5,/,-0.8,-0.2,/,/,
COc1cccc(NC(=S)N2CCC(NC(=O)c3ccco3)CC2)c1,5.8,/,4.0,-11.4,/,/,
O=C1C(F)=CC(COC(c2ccccc2)(c2ccccc2)c2ccccc2)OC1n1cc(F)c(=O)[nH]c1=O (stereo not drawn),41.7*,/,-3.4,29.7*,58.4*,23.9*,ABHD5 PLIN5 conf=101.3*;HNF4 counter=96.7*
O=C(CN1C(=O)/C(=C/c2ccc(F)cc2)SC1=S)NC1CCS(=O)(=O)C1 (stereo not drawn),4.2,/,-0.2,-13.6,/,/,
CC(C)(C)OC(=O)NCCc1nnc(SCc2ccccc2Cl)o1,9.7,-0.1,-13.3,1.0,/,/,
O=C(/C=C/c1cc(Br)ccc1O)c1ccco1,81.8*,/,3.2,21.0*,12.8,-5.6,ABHD5 PLIN5 conf=98.2*;HNF4 counter=97.0*
O=C(CCc1ccccc1)Nc1ccccc1,-2.9,-4.1,-10.9,35.5*,-2.3,-1.4,
Cc1ccc(C(=O)N2[C@@H]3CN(C)C(=O)[C@@]2(Cc2ccccc2)[C@H]2C(=O)N(Cc4ccccc4)C(=O)[C@@H]32)cc1,2.2,/,-4.6,-1.5,/,/,
COc1ccccc1NS(=O)(=O)c1cc(C(=O)N2CC(C)CC(C)C2)ccc1C (stereo not drawn),0.7,-12.9,-10.7,-2.9,/,/,
Cc1ccc(NC(=O)C2=C(c3ccccc3)S(=O)(=O)CCS2(=O)=O)cc1,83.3*,13.5,8.8,55.5*,77.7*,9.6,ABHD5 PLIN5 conf=100.3*;HNF4 counter=110.3*
CC(Sc1ccc(S(=O)(=O)N2CCOCC2)cc1[N+](=O)[O-])C(=O)O (stereo not drawn),-2.4,-0.6,-12.0,36.6*,-1.7,-5.0,
O=C(NC1CCCCC1)C(c1ccc(C(F)(F)F)cc1)n1c(=O)c(-c2ccccc2)nc2ccccc21 (stereo not drawn),-1.3,/,/,-2.0,/,/,
CSc1sc(C(=O)O)c2c1C(=O)CC(C)(C)C2,4.0,/,5.8,7.0,/,/,
CC(C)c1cc(C(=O)NCCc2cccs2)c(N)s1,-13.4,/,/,7.1,/,/,
CC1=NNC(=O)/C1=C\c1cn(-c2ccccc2)nc1-c1ccccc1,74.0*,6.8,3.0,54.4*,60.3*,5.3,ABHD5 PLIN5 conf=98.7*;HNF4 counter=101.4*
